Pf growth 96h: Primary qHTS for delayed death inhibitors of the malarial parasite plastid, 96 hour incubation; Potency, µM (top dose mostly 28.7 µM), for the others: at the top dose activity change, negative = inhibition, most hits filed as inhibitors; AID 504834, 2011; P. falciparum luciferase reporter growth, 96 h; 320,000 compounds, 6.9% hits; note: potency is the fitted concentration of half-maximal effect; % is set by controls: 0 for no effect and ±100 for the full control effect
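Luminescence readout: decreased luciferase signal marks inhibited growth of reporter-expressing P. falciparum in infected red cells (2% hematocrit, 0.05% parasitemia final), exposed to compound two generations (96 h, 37 C, 5% CO2).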
Pf growth 48h: Primary qHTS for delayed death inhibitors of the malarial parasite plastid, 48 hour incubation; P. falciparum luciferase growth in erythrocytes, 48 h; Potency, µM (series often up to 28.7 µM), without a hit: at the highest dose activity change, negative = inhibition, actives largely listed as inhibitors; 310,000 compounds, 5.9% hits; AID 504832, 2011; note: potency is the fitted concentration of half-maximal effect; % is set by controls: 0 for no effect and ±100 for the full control effect
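Luminescence readout; reporter = integrated firefly luciferase in P. falciparum. RBC culture at 2% hematocrit, 0.1% parasitemia final, 37 C/5% CO2; decreased signal taken as growth inhibition.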
NS1 inh: qHTS Assay for Inhibitors of Influenza NS1 Protein Function | 270,000 compounds, 0.4% hits | Potency, µM (series often up to 46.1 µM), for the others: top-dose activity, positive = more growth; calls by dose curve; note: potency is the fitted concentration of half-maximal effect; actives are rising curves; nearly all actives have a fitted effect of over 50% in size
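OD600 was taken as the measure of yeast growth restored by compound in an NS1-expressing S. cerevisiae strain. Cells had been washed out of glucose medium and diluted 1:100 into galactose -URA medium, pH 6.0.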
Shiga inhibitor: A qHTS for Small Molecule Inhibitors of Shiga Toxin. Vero cells, Shiga toxin protein synthesis inhibition reporter. inhibition, % at 38.7 µM. 290,000 compounds, 9.2% hits. AID 2315, 2010; in the data active = inhibition mostly above about 28%, no sharp cut-off; inactive = mostly below about 43%; note: 0% is about no effect
Cycloheximide cs: Cycloheximide Counterscreen for Small Molecule Inhibitors of Shiga Toxin. cell reporter, cycloheximide protein synthesis inhibition counterscreen. max response, %. 300,000 compounds, 12% hits. AID 2314, 2010; in the data active = max response mostly above about 13%, no sharp cut-off; inactive = mostly below about 14%; note: read at 38.3 µM for the half of the compounds with a filed dose; 0% is about no effect
* marks the source's active call; other numbers are inactive results; ! = repeats disagree; [ ] = another dose, or the depositor's remark. Hits are enriched below; roughly 21% of the tested compounds scored in any of these assays. Unless noted, calls come from the whole dose curve; as a rule, active = well fitted inhibition curve with a large enough effect; inconclusive = small, poorly fitted or top-dose-only effect, or another doubt; inactive = no such curve, though single readings can be large or run the other way.

What do the screens show for `COC(=O)C1=C(C)NC(C)=C(C(=O)OC)C1c1ccc2ccccc2n1`?
Pf growth 48h: -20%; NS1 inh: 8%; Shiga inhibitor: -11; Cycloheximide cs: -2

Results for O=C1NC(=O)C2C3C=CC(C3)C12 (stereo not given) ?
Pf growth 96h: -10%; Pf growth 48h: -5%

How did Cc1cccnc1NC(=O)c1cccc(S(=O)(=O)N2CCCc3ccccc32)c1 do in these assays?
Pf growth 96h: inconclusive; Pf growth 48h: inconclusive; NS1 inh: 4%; Shiga inhibitor: 19; Cycloheximide cs: 26*

How did O=C1OCCC1Sc1nnc(-c2ccc(Br)cc2)o1 (stereo not given) do in these assays?
Pf growth 48h: 48%; NS1 inh: 0%; Shiga inhibitor: -5; Cycloheximide cs: -4

How did COc1ccc(/C=N/NC(=S)SC)cc1OC do in these assays?
Pf growth 96h: inconclusive; Pf growth 48h: -29%; Shiga inhibitor: 22; Cycloheximide cs: 18*

What do the screens show for `COc1ccc(-c2nc(C(N)=O)c3[nH]c(=O)n(-c4cccc(Cl)c4)c3n2)cc1OC`?
Pf growth 96h: -13%; Pf growth 48h: inconclusive; NS1 inh: -3%; Shiga inhibitor: -1; Cycloheximide cs: -5

What do the screens show for `COc1ccc(C(=O)Nc2ccnn2C2CCN(C(=O)c3cccnc3)CC2)cc1`?
Pf growth 96h: inconclusive; Pf growth 48h: 0%; NS1 inh: -1%; Shiga inhibitor: 60*; Cycloheximide cs: 30*

How did Cc1cc(Cl)ccc1C(=O)C1CCCN(C(=O)c2snnc2C)C1 (stereo not given) do in these assays?
Pf growth 96h: inconclusive; Pf growth 48h: -34%; NS1 inh: -42%; Shiga inhibitor: 21; Cycloheximide cs: -2

Results for C(=N\Nc1nc2ccccc2[nH]1)/c1ccccn1 ?
Pf growth 96h: 342%; Pf growth 48h: -41%; Shiga inhibitor: -12; Cycloheximide cs: -6

What do the screens show for `COc1ccccc1-c1c(C#N)c(N)nc2c1CCc1ccccc1-2`?
Pf growth 96h: 23%; Pf growth 48h: 12µM*; NS1 inh: -23%; Shiga inhibitor: 4; Cycloheximide cs: 6

What do the screens show for `COc1ccccc1N(CC1CO1)S(=O)(=O)c1ccc(C)cc1` (stereo not given)?
Pf growth 96h: 77%; Pf growth 48h: -18%; NS1 inh: -19%; Shiga inhibitor: 4; Cycloheximide cs: -1

Results for CC(C)(C)CC(=O)Nc1nnc(CCc2ccccc2)s1 ?
Pf growth 96h: 228%; Pf growth 48h: inconclusive; NS1 inh: 8%; Shiga inhibitor: 93; Cycloheximide cs: 29*

Results for O=C(N/N=C/c1ccc(Sc2nc3ccccc3s2)c([N+](=O)[O-])c1)c1ccccn1 ?
Pf growth 96h: 10µM*; Pf growth 48h: inconclusive; NS1 inh: 10%; Shiga inhibitor: -4; Cycloheximide cs: 28

How did O=C(Cc1ccc(Cl)cc1)c1ccc(O)cc1 do in these assays?
Pf growth 96h: 206%; Pf growth 48h: 74%; NS1 inh: -4%; Shiga inhibitor: 110*; Cycloheximide cs: 48*

What do the screens show for `O=C(Nc1ccccn1)c1ccc(Br)c(S(=O)(=O)N2CCCC2)c1`?
Pf growth 96h: -27%; Pf growth 48h: -22%; NS1 inh: -17%; Shiga inhibitor: 50*; Cycloheximide cs: 34*

How did CCC(=O)c1ccc(OCC(=O)Nc2ccc(N3CCOCC3)cc2N2CCOCC2)cc1 do in these assays?
Pf growth 96h: 2.9µM*; Pf growth 48h: inconclusive; NS1 inh: 17%; Shiga inhibitor: -8; Cycloheximide cs: 2

Results for CC(Sc1ccccc1)C(=O)NN=C1CCCCCC1 (stereo not given) ?
Pf growth 96h: inconclusive; Pf growth 48h: 34%; Shiga inhibitor: 20; Cycloheximide cs: 11

Results for O=C(/C=C/c1c(F)cccc1Cl)N1CCc2ccccc2C1 ?
Pf growth 96h: inconclusive; Pf growth 48h: 0%; NS1 inh: -49%; Cycloheximide cs: 14*

How did COc1ccc(S(=O)(=O)N2CCCCCC2)cc1C(=O)N(CC(C)C)C1CCS(=O)(=O)C1 (stereo not given) do in these assays?
Pf growth 96h: -8%; Pf growth 48h: inconclusive

What do the screens show for `CC/C(=N\Nc1nncc2ccccc12)c1ccc(F)cc1`?
Pf growth 96h: 0%; Pf growth 48h: 6%; NS1 inh: 1%; Shiga inhibitor: 71*; Cycloheximide cs: 47*

What do the screens show for `COc1cccc(Nc2nc(C)nc3c2oc2ccccc23)c1`?
Pf growth 96h: -2%; Pf growth 48h: 6%[0.00184 µM]; NS1 inh: -4%; Shiga inhibitor: 31; Cycloheximide cs: 11

How did CC1CN(S(=O)(=O)c2cccc(-c3cn4ccccc4n3)c2)CC(C)O1 (stereo not given) do in these assays?
Pf growth 48h: inconclusive; NS1 inh: -81%; Shiga inhibitor: -21; Cycloheximide cs: 19

How did O=C1C(Cl)=C(N2CCCCCC2)C(=O)N1c1ccc(Cl)cc1 do in these assays?
Pf growth 96h: 142%; Pf growth 48h: inconclusive; NS1 inh: -8%; Shiga inhibitor: 18; Cycloheximide cs: 12*

What do the screens show for `Cc1cc(NC(=O)C2C3C(=O)N(Cc4ccc(Cl)cc4)C(C(=O)NCc4ccccc4)C34C=CC2(C)O4)no1` (stereo not given)?
Pf growth 96h: 17%; Pf growth 48h: inconclusive; NS1 inh: -10%; Shiga inhibitor: -30; Cycloheximide cs: 19

What do the screens show for `CCc1nn(C(CC)C(=O)NCc2cccc(OC)c2OC)c(=O)c2cc3occc3n12` (stereo not given)?
Pf growth 96h: inconclusive; Pf growth 48h: -9%; NS1 inh: -2%; Shiga inhibitor: -5; Cycloheximide cs: -1

How did CCOC(=O)C1=C(CN2CCC(C)CC2)NC(=O)NC1c1ccc(Cl)cc1 (stereo not given) do in these assays?
Pf growth 48h: inconclusive; NS1 inh: -1%; Shiga inhibitor: -12; Cycloheximide cs: -4

What do the screens show for `O=C(Cc1cccc2ccccc12)NCCOc1ccccc1F`?
Pf growth 96h: 34%; Pf growth 48h: -8%; NS1 inh: -8%; Shiga inhibitor: -4; Cycloheximide cs: -1

What do the screens show for `COc1cc(NC(=O)c2onc(C)c2Cl)cc(OC)c1OC`?
Pf growth 96h: 28%; Pf growth 48h: -8%; NS1 inh: -7%; Shiga inhibitor: -9; Cycloheximide cs: -2

How did COc1ccc(-[n+]2c(-c3ccccc3)cc(-c3ccccc3)cc2-c2ccccc2)cc1 do in these assays?
Pf growth 96h: 0.29µM*; Pf growth 48h: 0.83µM*

Bioassay records as filed in PubChem BioAssay.
